Screens from PubChem.
Compounds with a hit are over-represented: about 6.2% of the library has one in this group of screens.
ATXN viability: Viability Counterscreen for Primary qHTS for Inhibitors of ATXN expression | S2 cells (HEK-293 line with an ATXN2-luciferase reporter) viability, CellTiter-Fluor protease fluorescence, 24 h | Potency, µM (titrated, usually from 56.7 µM), hits mostly cytotoxic | 400,000 tested, 0.49% active | AID 651635, 2014; also: nearly all actives have a fitted effect of over 40% in size
KB-V1 MDR tox: qHTS assay for MDR1-selective chemotherapeutics: Primary screen using the drug-selected MDR subline cells KB-V1. Potency, µM (highest dose often 46.1 µM), usual class: cytotoxic. KB-V1 MDR cells viability, CellTiter-Glo, 72 h. 400,000 tested, 3.4% active; also: % is scaled to controls: 0 for no effect and ±100 for the full control effect; nearly all actives have a fitted effect of over 60% in size
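Readout: CellTiter-Glo luminescence, 10 min after addition. Cells: KB-V1 MDR subline, 72 h at 37 degrees C with compound. Analysis: corrected, normalized data fitted to concentration-effect curves.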
HT1080 IDH1KD tx: qHTS for induction of synthetic lethality in tumor cells producing 2HG: qHTS for the HT-1080-IDH1KD cell line | HT-1080 IDH1 knockdown viability, ATP luminescence, 48 h | Potency, µM (doses to about 46.1 µM), for the others: at the highest dose activity, negative = toxicity, most hits filed as cytotoxic | 360,000 tested, 2% active;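 also: 0% = DMSO wells and -100% = cell-free medium wells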
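Assay cells: HT-1080 with IDH1 knockdown, 750 per well, RPMI/5% FBS. Exposure: 48 h at 37 °C following 2 h pre-incubation. Read: CellTiter-Glo luminescence; fitted concentration-response, curve class assigned.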
HT1080NT lethal: qHTS for induction of synthetic lethality in tumor cells producing 2HG: qHTS for the HT-1080-NT fibrosarcoma cell line | HT-1080-NT fibrosarcoma viability, CellTiter-Glo ATP luminescence, 48 h | Potency, µM (top dose mostly 46.1 µM), without a hit: at the top dose activity, negative = less viability, hits mostly cytotoxic | 360,000 tested, 1.6% active;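 also: NT is the 2HG producing partner of a matched IDH1 knockdown line; 0% = DMSO-treated cells and -100% = media-only wells without cells; nearly all actives have a fitted effect of over 55% in size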
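Viability of the 2HG-overproducing fibrosarcoma line after 48 hours of compound exposure at 37 degrees C was determined by luminescence with CellTiter-Glo, and concentration-effect curves were then fitted and categorized.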
ATXN2 expr inh: Primary qHTS for Inhibitors of ATXN expression; HEK-293 ATXN2-luciferase reporter, luminescence, 24 h; Potency, µM (series often up to 57 µM), inactives show at the top dose activity change, negative = inhibition, most hits filed as inhibitors; 360,000 tested, 0.72% active; also: % is scaled to controls: 0 for no effect and ±100 for the full control effect; nearly all actives have a fitted effect of over 55% in size
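ATXN2-luciferase reporter cells (luciferase flanked by upstream and downstream ATXN2 gene portions) were treated 24 h at 37 °C with compounds at up to 57 uM. SteadyGlo luminescence gave expression; GF-AFC fluorescence gave viability.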
KB-3-1 cytotox: qHTS assay for MDR1-selective chemotherapeutics: Primary screen using the parental adenocarcinoma cell KB-3-1; AID 1347075, 2019; Potency, µM (series often up to 46.1 µM), usual class: cytotoxic; KB-3-1 viability, CellTiter-Glo ATP luminescence, 72 h; 400,000 tested, 1.4% active; also: % is scaled to controls: 0 for no effect and ±100 for the full control effect; nearly all actives have a fitted effect of over 60% in size
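KB-3-1 parental drug-naive adenocarcinoma cells in DMEM/10% FBS, incubated 72 h at 37 C with pin-transferred compounds across a concentration series. Viability by CellTiter-Glo luminescence; concentration-response curves fitted after normalization.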
* hit, by the source's call; i = inactive; ? = inconclusive; . = no result shown; ! = not confirmed by another sample; [ ] = dose if it differs, or a comment. Calls follow the shape of the dose curve; as a rule, active = well fitted curve in the direction sought with a large enough effect; inconclusive = small, poorly fitted or top-dose-only effect, or another doubt; inactive = no such curve, though single readings can be large; an effect the other way counts as inactive or inconclusive. Potency is read from the fitted curve at half-maximal effect.

SMILES	ATXN viability	KB-V1 MDR tox	HT1080 IDH1KD tx	HT1080NT lethal	ATXN2 expr inh	KB-3-1 cytotox
FC(F)(F)c1ccccc1Cc1c(C2CCCCC2)nc2ccc(Cl)cn12	18µM*	i	?	?	?	i
COc1cccc(NS(=O)(=O)c2ccc3c(c2)n(C)c(=O)n3C)c1	?	i	.	.	?	?
S=C(Nc1ccc(Oc2ccccc2)cc1)NC1CCCCCC1	i	?	?	?	-25%	?
COCCN=C1N[C@@H](c2ccc(Br)cc2)C(C(=O)OC)=C(C)N1Cc1ccccc1	?	i	-29%	23µM*	?	i
CCC1C/C(=C\c2cc(OC)c(OC)cc2OC)C(=O)/C(=C/c2cc(OC)c(OC)cc2OC)C1 (centres undefined)	?	i	21µM*	13µM*	?	?
O=C(c1cc2c(c(-c3cccc(-c4ccc(F)cc4)c3)n1)[C@H](CCO)N(C(=O)c1ccc3c(c1)OCO3)C2)N1CCOCC1	i	?	?	21µM*	-22%	i
CCOc1ccc(NC(=O)Cn2c(=O)n(Cc3ccc4c(c3)OCO4)c(=O)c3ccc(C(=O)NC4CCCCC4)cc32)cc1	i	?	.	.	7%	i
CCN(CC)c1ccc(/C=C/c2ccccn2)cc1	.	i	.	.	.	0.33µM*
CC(C)CC(=O)Nc1nc2ccc(S(=O)(=O)N3CCOCC3)cc2s1	i	?	18µM*	9.2µM*	-9%	?
COc1ccc(C)cc1Nc1nc(N)c2cc(OC)c(OC)cc2n1	?	?	18µM*	?	?	i
Cc1cccc(C)c1-n1ncc(C(=O)NCCCN2CCC(C)CC2)c1C1CCN(C(=O)OC(C)(C)C)CC1	i	i	.	.	11%	?
O=C(NCCCO)c1cc2ccccc2[nH]1	i	i	4%	5%	-20%[11.3 µM]	i
CCOc1ccccc1Nc1nnc(SCC(=O)N2CCCC2)s1	i	i	2%	0%	-1%	i
Cc1cc(C(=O)Nc2ccccc2-c2nc(CNC(=O)C3COc4ccccc4O3)c(C)o2)c(C)o1 (centres undefined)	i	.	.	.	.	.
COc1ccc(CNC(=O)C(C)N2Cc3ccccc3C2=O)cc1 (centres undefined)	i	?	.	.	-5%	i
CN(C)S(=O)(=O)N1CCC(Oc2cccc(C(=O)NC3CCCCCC3)c2)CC1	i	1.3µM*	-15%	?	-30%	i
COC(=O)C1=CN(c2ccc(OC)cc2)C=C(C(=O)OC)C1c1ccc(C)c([N+](=O)[O-])c1	i	3.3µM*	-4%	-8%	-3%	?
CC1(C)C(=O)Nc2ccccc2N1C(=O)COC(=O)c1cccc(O)c1	i	i	6%	3%	-3%	i
COc1ccc2c(c1)cc1c(=O)n(CC(=O)NCc3ccco3)nc(C)n12	i	i	.	.	-10%	i
Cc1ccc(C2CC2c2n[nH]c(=S)n2-c2ccc(Cl)cc2)cc1 (centres undefined)	i	16µM*	?	-21%	-9%	?
c1ccc(N2CCN(c3ncnc4c3nc3n4CCCCC3)CC2)cc1	i	?	.	.	?	?
CCN(CC)S(=O)(=O)c1csc(C(=O)NCc2ccccc2)c1	i	21µM*	-1%	-3%	-7%	i
Cc1n[nH]c(C)c1CCOc1ccc(C(C)C)cc1	i	i	-12%	-4%	-8%	?
CN(Cc1ccc(-n2cccn2)cc1)C(=O)c1cnn2c1NC(c1ccco1)CC2C(F)(F)F (centres undefined)	i	4.6µM*	-7%	-8%	23%	?
O=C(NCc1ccc(F)cc1)c1ccc(S(=O)(=O)Nc2cccc(C(F)(F)F)c2)cc1	i	15µM*	-9%	-15%	4%	?
SMILES	ATXN viability	KB-V1 MDR tox	HT1080 IDH1KD tx	HT1080NT lethal	ATXN2 expr inh	KB-3-1 cytotox
Cn1c(SC/C=C/c2ccccc2)nnc1-c1cccs1	i	i	21%	3%	-2%	i
Cc1ccc(C(C(=O)NC2CCCCC2)N(Cc2ccco2)C(=O)Cc2c[nH]c3ccccc23)o1 (centres undefined)	?	10µM*	-19%	-16%	-26%	i
C=CCN(CC=C)Cc1c(O)ccc2c1oc(=O)c1ccccc12	i	10µM*	-2%	1%	-6%	i
CN(C)c1ccc(/C=C/c2ccnc3c(-c4ccccc4)cccc23)cc1	.	?	.	.	.	i
O=C(CSc1ccc(-c2cccnc2)nn1)Nc1ccc(F)c(F)c1	?	9.2µM*	-2%	?	-16%	i
Cc1cc(C(=O)N/N=C/c2cccc3ccccc23)c(C)o1	i	i	-4%	-9%	16%	i
Cc1cc(S(=O)(=O)N2CCN=C2c2ccccc2)ccc1F	i	?	-17%	8%	-10%	i
O=C(N=Nc1c(O)[nH]c2ccc(Br)cc12)c1ccco1	i	i	-6%	-1%	.	i
Cc1ccc2nc(-c3ccc(NC(=O)CSc4nc(N)cc(=O)[nH]4)cc3)sc2c1	i	i	12µM*	9.2µM*	80%	?
Cc1ccc2ccc(C(Nc3ccccn3)c3ccccc3)c(O)c2n1 (centres undefined)	i	?	-22%	-30%	?	i
C=CCn1c(SC(C)C#N)nc2ccccc2c1=O (centres undefined)	.	i	.	.	.	i
O=C(N/C=C/c1ccccc1)c1cccc([S+](=O)([O-])Nc2ccccc2F)c1	.	?	.	.	.	i
CCOC(=O)c1c(-c2cccs2)csc1NC(=O)COC(=O)c1c(C)noc1C	i	21µM*	-7%	-20%	1%	i
CCOC(=O)c1c(CN2CCCCC2)oc2ccc(OC)cc12	i	9.2µM*!	-15%	-5%	?	i
Cc1ccc(S(=O)(=O)Nc2ccccc2-c2ccccc2)cc1	?	?	4.1µM*	2.9µM*	-21%	3.3µM*
CN(C)c1ccc2ccc3cccc4ccc1c2c34	.	i	.	.	.	i
